# Laboratory results published in PubChem BioAssay AID485364 (National Center for Advancing Translational Sciences (NCATS), 2010).
# Hit rate of the full screen: of about 360,000 compounds, about 11,000 (3.1%) were called active. A call without a number means that no potency is given here. Not shown: some 4% with an inconclusive outcome. The call rests on the fitted dose curve; in most records, active means well fitted inhibition curve with a large enough effect; inconclusive means small, poorly fitted or top-dose-only effect; inactive means no such curve, though single readings can be large or run the other way. For the sample, actives were picked, then their nearest neighbours and some compounds at random.
# Target: Schistosoma mansoni thioredoxin glutathione reductase (TGR) (UniProt Q962Y6)
# Assay: qHTS Assay for the Inhibitors of Schistosoma Mansoni Peroxiredoxins; further: nearly all actives have a fitted effect of over 60% in size
# Conditions: purified TGR, DTNB reduction, TNB absorbance 405 nm; series mostly up to 114 µM
# How it was run: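 Kinetic colorimetric format: TGR-catalysed, NADPH-driven DTNB reduction monitored via TNB absorbance. Enzyme dispensed at 20 nM; compound exposure 15 min at room temperature before reaction start.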
# Potency means the concentration at half of the fitted maximal effect.
row,Compound,Potency
1,CCCCn1c(N)c(N(CC)C(=O)c2ccccc2C(F)(F)F)c(=O)[nH]c1=O,inactive
2,COc1ccc(NC(=O)/C(Cl)=C(/Cl)S(=O)Cc2ccc(C)cc2)cn1 (centres undefined),inactive
3,COC(=O)c1nc(NC(=O)c2ccc(Cl)cc2)n[nH]1,39.8 µM (active)
4,CCCN(C(=O)Cn1ncc2c([nH]c3ccc(C)cc32)c1=O)c1ccccc1C,inactive
5,CCOC(=O)c1cc2c(=O)n3ccccc3nc2n(CCCOC)c1=NC(=O)C(C)(C)Oc1ccc(Cl)cc1,inactive
6,O=C(Nc1nc2ccc(F)cc2s1)c1nc(SCc2ccccc2F)ncc1Cl,inactive
7,CCOc1ccc(C(=O)CCC(=O)Nc2ccncc2)cc1,inactive
8,COc1ccc(C(=O)Nc2ccc(F)cc2F)cc1,inactive
9,CCOC(=O)CC1=CC(=O)Nc2ccccc2N1,inactive
10,CS(=O)(=O)n1nc(-c2ccccc2)nc1NCc1ccco1,44.7 µM (active)
11,O=C(Nc1ccccc1N1CCOCC1)c1ccncc1,inactive
12,CCOc1ccc2oc(=O)cc(CN3CCN(C(=O)c4ccc(F)cc4)CC3)c2c1,inactive
13,Cc1ccc2c(=O)c(C(=O)c3cccc(Cl)c3)cn(CC(=O)NCc3ccccc3)c2n1,inactive
14,CCCN(CCC)CCNC(=O)Cn1cnc2sc(C)c(S(=O)(=O)N3CCC(C)CC3)c2c1=O,inactive
15,O=C(CCc1nc(CN2CCN(S(=O)(=O)c3ccc(Br)cc3)CC2)no1)N1CCCCC1,inactive
16,COC(=O)COc1cc(C)cc2oc(=O)c3c(c12)CCCC3,inactive
17,COC(=O)c1ccc(CN2CCN(CCCc3ccccc3)C(CCO)C2)cc1 (centres undefined),inactive
18,COc1ccc(-c2onc3ccc(C(C)=O)cc23)cc1,inactive
19,CN(C)C(CNC(=O)c1cccc(S(=O)(=O)Nc2ccc(Br)cc2)c1)c1ccco1 (centres undefined),35.5 µM (active)
20,CCOC(=O)COc1cc(OCC(=O)OCC)c2c(=O)cc(-c3ccccc3)oc2c1,inactive
21,COc1cc(NC(=O)c2noc3c2CSc2ccccc2-3)cc(OC)c1OC,0.794 µM (active)
22,Cc1ccccc1-c1nc2cc(NC(=O)c3cccc(OCCC(C)C)c3)ccc2o1,inactive
23,COc1cc(C2c3c(oc4ccccc4c3=O)C(=O)N2c2nc(C)c(C)s2)ccc1O (centres undefined),inactive
24,COc1cccc(NC(=O)CN2CCN(CC(=O)Nc3ccccc3Cl)CC2)c1,inactive
25,O=C(NCC(=O)N1CCN(c2ccccc2F)CC1)c1cccs1,inactive

row,Compound,Potency
1,COc1ccc2c(c1)c(=O)c(C(=O)c1ccccc1)cn2CC(=O)Nc1ccc2c(c1)OCCO2,inactive
2,O=C1CCCCC1C(=O)c1ccccc1 (centres undefined),inactive
3,O=C(Nc1ccccc1F)C(c1ccccc1)N1Cc2ccccc2C1=O (centres undefined),inactive
4,C/C=C(/C)C(=O)Nc1cccc(C2=NOC3(C2)C[C@@H](C(N)=O)N(C(=O)C2(C)CC2)C3)c1 (some centres undefined),inactive
5,COc1ccc(-n2c(C)nc3c(cnn3-c3ccc(F)cc3)c2=O)cc1,inactive
6,CSc1nnc(NC(=O)c2nc(S(=O)(=O)Cc3ccc(C)cc3)ncc2Cl)s1,3.16 µM (active)
7,COc1cc(NC(=O)CN2CCN(S(=O)(=O)c3ccc(Br)cc3)CC2)cc(OC)c1,inactive
8,COc1ccc(OC)c(CCNC(=O)CCCn2c(=O)c3cccn3c3cccnc32)c1,inactive
9,O=C1NC(=O)N(c2ccccc2)C(=O)/C1=C/c1ccc([N+](=O)[O-])s1,5.62 µM (active)
10,COc1ccc(NC(=O)C(=O)NCc2ccco2)cc1,inactive
11,Cc1ccc(Cn2c(=O)n(Cc3nc(-c4ccccc4)no3)c(=O)c3cc4c(cc32)OCO4)cc1,inactive
12,COc1ccc(NC(=O)CSc2ccc(-c3ccco3)nn2)c(OC)c1,20 µM (active)
13,Cc1c(-c2ccccc2)nc(N)c(C#N)c1-c1cccs1,inactive
14,CC(CCCc1ccccc1)NC(=O)c1nn(-c2ccc(Cl)cc2)nc1CO (centres undefined),inactive
15,O=S(=O)(NCC(c1ccco1)N1CCOCC1)c1cc(F)ccc1F (centres undefined),inactive
16,Cc1nc2nc(SCC(=O)N(Cc3ccccc3)C(C)C)nn2c(C)c1Cc1ccccc1Cl,inactive
17,NS(=O)(=O)c1ccc(NC(=S)NC(=O)c2cccnc2)cc1,22.4 µM (active)
18,O=C(Nc1ccc(Cl)cc1)C1c2cccc[n+]2CC(=O)N1Cc1ccc2c(c1)OCO2 (centres undefined),20 µM (active)
19,O=C(c1cnn(-c2ccc(F)cc2)c1-n1cccc1)N1CCN(c2ccc(F)cc2)CC1,inactive
20,COc1cc(NS(=O)(=O)c2ccc(NC(=O)c3ccc(S(=O)(=O)N4CCCCC4)cc3)cc2)ncn1,inactive
21,CC(C)(C)OC(=O)N1CCC(c2c(C(=O)NCCc3ccsc3)cnn2-c2ccc(F)cc2F)CC1,inactive
22,O=C(NCC(c1ccc2c(c1)OCO2)N1CCN(c2ccccc2)CC1)C(=O)Nc1ccccc1F (centres undefined),inactive
23,Cc1cccn2c(=O)c3cc(C(=O)NC(C)c4ccccc4)c(=N)n(CCCO)c3nc12 (centres undefined),inactive
24,O=C(N/N=C/c1ccc(Br)o1)c1cncc(Br)c1,inactive
25,CCn1c2ccccc2c2cc(CN3CCN(Cc4cccc(Cl)c4)CC3)ccc21,inactive

row,Compound,Potency
1,COc1ccc(S(=O)(=O)NCC(c2ccc(N(C)C)cc2)N2CCCC2)cc1 (centres undefined),inactive
2,COc1cc(NC(=O)c2cc(C3CC3)nc3c2c(C)nn3-c2ccccc2)cc(OC)c1,inactive
3,CCNC(=S)Nc1cccc(Cl)c1C,inactive
4,Cc1ccc(OC(=O)CSc2nnc(-c3cccs3)o2)cc1,inactive
5,CC1=C(C(=O)N2CCN(c3cccc(C(F)(F)F)c3)CC2)C2(CCCCC2)OC1=O,inactive
6,COc1ccc(OC)c(CNC(=O)Cn2nc(C)c3c(C)n(-c4ccccc4)nc3c2=O)c1,inactive
7,Cc1ccc(CCNC(=O)c2ccc(CS(=O)(=O)Cc3cccc(C)c3)o2)cc1,inactive
8,COc1ccc(CS(=O)/C(Cl)=C(/Cl)C(=O)Nc2ccc(OC)nc2)cc1 (centres undefined),0.447 µM (active)
9,CCCC12CN3CC(C)(CN(C1)C3c1ccccc1Cl)C2=O (centres undefined),inactive
10,Cc1c(CNCCc2ccccc2)c(C(=O)O)c(C)n1-c1ccccc1,44.7 µM (active)
11,COc1ccc(-c2nc(Cn3c(=O)cc(C)c4c(C)nn(-c5ccccc5)c43)c(C)o2)cc1OC,inactive
12,COc1cccc(C(=O)Nc2ccc(-c3cc(C(F)(F)F)nn3-c3ccccc3)cc2)c1,inactive
13,O=C(O)CSc1ccc(S(=O)(=O)N2CCCC2)cn1,50.1 µM (active)
14,CN(C)/C=C1\C=C(c2ccccc2)OC1=O,22.4 µM (active)
15,COc1cccc2c1cc1c(=O)n(CC(=O)N3CCN(c4ccccc4)CC3)nc(C)n12,inactive
16,Cc1c(Cl)cccc1NC(=S)NCc1ccc2c(c1)OCO2,inactive
17,Cc1ccc(OCC(=O)Nc2ccccc2C(=O)NC2CC2)cc1,inactive
18,COc1ccc(Br)c2c1C(=O)CC2,35.5 µM (active)
19,CCN(CC)S(=O)(=O)c1nnc(NC(=O)COc2ccccc2Cl)s1,inactive
20,O=C(NCc1ccccc1)C1=C[C@@H](c2ccc(C(F)(F)F)cc2)C[C@@H](OCc2ccc(CO)cc2)O1,inactive
21,CCn1cc(C(=O)N(C)Cc2ccccc2)c(=O)c2cc(S(=O)(=O)N3CCCCCC3)ccc21,inactive
22,COc1cc(NS(=O)(=O)c2ccc(NC(=O)CN3C(=O)c4ccccc4C3=O)cc2)ncn1,inactive
23,CCCCn1c(N)c(N(CC)C(=O)c2ccc(N(C)S(=O)(=O)c3ccc(C)cc3)cc2)c(=O)[nH]c1=O,inactive
24,COc1ccccc1NC(=O)c1oc2ccccc2c1NC(=O)C(C)C,inactive
25,COc1ccc(-c2ccc(CCC(=O)O)n2-c2ccc(O)cc2)cc1,39.8 µM (active)

row,Compound,Potency
1,O=c1[nH]c(O)c(C=Nc2cc(F)cc(F)c2)c(=O)[nH]1,inactive
2,O=C(/C=C/c1ccco1)NC(=S)N1CCCCC1,25.1 µM (active)
3,Cc1ccc(CN2CCN(Cc3ccc4ncccc4c3)CC2CCO)cc1 (centres undefined),inactive
4,O=C(NCCCO)c1nn(-c2ccc(Cl)cc2)nc1CO,inactive
5,O=C(Nc1ccc(S(=O)(=O)Nc2ncccn2)cc1)c1cncc(Br)c1,inactive
6,CC(OC(=O)c1ccc2ccccc2n1)C(=O)c1ccccc1 (centres undefined),inactive
7,O=C(CC1Oc2ccc(Cl)cc2NC1=O)NCc1ccccc1 (centres undefined),inactive
8,COc1ccc(C(C)=O)cc1CSc1nc2nc(C)cc(C)n2n1,39.8 µM (active)
9,O=C(CSc1ncc(S(=O)(=O)c2ccc(Br)cc2)c(=O)[nH]1)Nc1ccc2c(c1)OCCO2,inactive
10,O=C(c1ccc2c(c1)N(Cc1ccccc1F)C(=O)c1ccccc1S2(=O)=O)N1CCOCC1,inactive
11,Cc1cc(NC(=O)CSc2nnnn2-c2ccc(F)cc2)no1,inactive
12,Cc1cc(NC(=O)CCC(=O)N(CC(=O)NC2CCCC2)c2ccc(F)cc2)no1,inactive
13,Cc1cccc2c(=O)cc(CSc3ccccc3NC(=O)C(C)C)[nH]c12,inactive
14,COc1cccc(CNCCSc2nnnn2C)c1OCc1ccccc1Cl,inactive
15,O=C(Nc1ccc(S(=O)(=O)Nc2ccccn2)cc1)c1ccccc1,inactive
16,Cc1ccc(CN2CCC(CNC(=O)c3cnn(-c4ccccc4Cl)c3C3CCN(C(=O)OC(C)(C)C)CC3)CC2)cc1,inactive
17,O=C(CSc1ccc(-c2ccc(F)cc2)nn1)Nc1ccc2c(c1)OCCO2,inactive
18,O=S(=O)(c1ccc(SCc2ccccc2)nc1)N1CCCCCC1,inactive
19,Cc1ccc(Nc2c(-c3ccc(Cl)cc3)nc3sccn23)c(C)c1,inactive
20,CCC(=O)N1CCc2cc(S(=O)(=O)NC(C(=O)NCCc3ccc(C)cc3)C(C)C)ccc21 (centres undefined),inactive
21,Cc1cc(C)nc(S/C=C/C(=O)c2ccccc2)n1,1.12 µM (active)
22,O=C(c1ccco1)n1nc(-c2ccc(Cl)cc2)nc1NCc1ccccc1,inactive
23,CCOC(=O)c1ccc(CSc2nnc3cc(C)c4ccccc4n23)cc1,inactive
24,O=C(c1cccc(Br)c1)N1CCN(Cc2cc(=O)n3nc(-c4ccccc4)sc3n2)CC1,inactive
